# Results published in PubChem BioAssay (EPA / NIEHS).
# The source made the active and inactive calls. How the source made its calls: active means hit-call score of the fitted dose curve at least 0.9, where 1 is the maximum; inactive means score below 0.9.
# Test: ATG_CMV_CIS: Attagene CIS-FACTORIAL HepG2 Assay for human CMV (Internal Marker) (AID 2282928);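 further: endpoint acts as a background internal control marker rather than a target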
# Conditions: HepG2 CMV promoter reporter, transcription factor profiling; actives raise or lower the signal
# Protocol: ATG_CIS is a cell-based, multiplexed-readout assay that uses HepG2, a human liver cell line, with measurements taken at 24 hours after chemical dosing in a 24-well plate.ATG_CMV_CIS is one of 52 assay component(s) measured or calculated from the ATG_CIS assay. It is designed to make measurements of mRNA induction, a form of inducible reporter, as detected with fluorescence intensity signals by Reverse transcription polymerase chain reaction (RT-PCR) and Capillary electrophoresis technology.Data from the assay component ATG_CMV_CIS was analyzed into 1 assay endpoint. This assay endpoint, ATG_CMV_CIS, was analyzed with bidirectional fitting relative to DMSO as the negative control and baseline of activity. Using a type of inducible reporter, measures of mRNA for gain or loss-of-signal activity can be used to understand the background control at the transcription factor-level as they relate to the gene . Furthermore, this assay endpoint can be referred to as a secondary readout, because this assay has produced multiple assay endpoints where this one serves a background control function. To generalize the intended target to other relatable targets, this assay endpoint is annotated to the background measurement intended target family, where the subfamily is internal marker.
# Human liver HepG2 cells are transiently transfected with multiple reporter transcription units (MRTUs) in 6-well plates using FuGene 6 reagent (Roche; 3 ml FuGene/1 mg DNA). The MRTU constructs are regulated by a cis-regulating element (promoter). […] A major difference between the CIS and TRANS system is that in CIS activities of endogenous TFs are measured, whereas the TRANS assay evaluates changes in activities of exogenous, chimeric NR-Gal4 proteins. […] At the end of 24 hour incubation, total RNA was isolated using TriZol reagent (Invitrogen). The isolated RNA is then reverse-transcribed using oligo(dT) primer and Mo-MLV reverse transcriptase (Invitrogen) with DNAse I (Ambion) treatment for 30 min. The one-tenth of the produced cDNA was amplified by PCR using Taq DNA polymerase (Invitrogen) and two reporter sequence-specific primers. The PCR products were fluorescently labeled by primer extension with 6-arboxyfluorescein (6-FAM) 5'-labeled reporter sequence-specific primer (2 min at 95 C, 20 s at 68 C and 10 min at 72 C) and these products were digested with 5U of HpaI (New England Biolabs) for 2h at 37 C. The fragments were purified using Qiaquick PCR columns (Qiagen), analyzed on an ABI 3130xL genetic analyzer (Applied Biosystems) with peak positions identified by using a set of X-rhodamine (ROX)-labeled MapMarker1000 molecular weight standards (BioVentures). The raw capillary electrophoresis data was processed using Attagraph software (Attagene).
Compound,AC50,outcome
C=C(C)C(=O)OCCCCCCCCCCCC,100 µM (active),
CCOC(=O)C1=NN(c2ccc(Cl)cc2Cl)C(C)(C(=O)OCC)C1 (stereo not given),,inactive
CCOB(OCC)OCC,,inactive
COC(=O)C=Cc1ccccc1,,inactive
CC(C)CO,,inactive
CC1(C)C(=O)N(CO)C(=O)N1CO,,inactive
C=C(C)C1CC=C(C)CC1 (stereo not given),,inactive
CC(C)=CCCC(C)=CC#N,,inactive
CC(=O)OCCc1ccccc1,,inactive
CCCCOCCOCCOC(C)=O,,inactive
CC(=O)C(C)C,,inactive
CCCC=C(C=O)CC,,inactive
COc1ccc(-c2coc3cc(O)cc(O)c3c2=O)cc1,21.6 µM (active),
CCc1cccc(CC)c1,,inactive
CCC(C)(O)CCCC(C)C (stereo not given),,inactive
CCCCC(=O)O,,inactive
CCN1CCCC1=O,,inactive
CCCCCCCCCCCCCCCCCCOS(=O)(=O)O,11.1 µM (active),
CC1OC(=O)C(C)OC1=O (stereo not given),,inactive
CCCCCCCCCC[N+](C)(CCCCCCCCCC)CCC[Si](OC)(OC)OC,,inactive

Compound,AC50,outcome
Cn1ccnc1,,inactive
CCc1cccc(C)c1N(C(=O)CS(=O)(=O)O)C(C)COC (stereo not given),,inactive
CCCCC/C=C\C/C=C\CCCCCCCC(=O)O,,inactive
CC(C)c1cccc(C(C)C)c1N,,inactive
CCCCCCO,,inactive
Oc1ccc(-c2ccccc2)c(Cl)c1,43.1 µM (active),
CCCCc1ccc(Cl)cc1,,inactive
c1ccc2c(c1)[nH]c1ccccc12,,inactive
CC(=O)CCC=C(C)C,,inactive
CCOC(=O)C1=NOC(c2ccccc2)(c2ccccc2)C1,,inactive
COC(=O)c1ccc(C(=O)OC)c(C(=O)OC)c1,,inactive
C=CC(=O)O[C@H]1C[C@@H]2CC[C@@]1(C)C2(C)C,,inactive
CCC(=O)C1CC(C(C)C)CC=C1C (stereo not given),,inactive
Cc1ccc(S(=O)(=O)N=C=O)cc1,,inactive
CC(C)c1cc(C(C)C)cc(C(C)C)c1,36 µM (active),
C=Cc1cccc(C)c1,,inactive
O=C(OCc1ccccc1)c1ccc(O)cc1,,inactive
C=CC(C)(CCC=C(C)C)OC(=O)C=Cc1ccccc1 (stereo not given),84.2 µM (active),
CO[Si](C)(C)OC,,inactive
COc1ccc(C(=O)/C(Br)=C\C(=O)O)cc1,36 µM (active),
